Screening results as filed in PubChem.
This is a sample that favours compounds with a hit; in the whole collection about 11% have one here.
HPGD inh – HPGD (human) dehydrogenase inhibition | purified HPGD, NADH fluorescence kinetic, PGE2 substrate | Potency, µM, inactives show top-dose activity change, negative = inhibition, actives largely listed as inhibitors | P15428 | 150,000 tested, 4.3% active | AID 894; also: potency is read from the fitted curve at half-maximal effect
Target sequence (P15428 whole entry, looked up): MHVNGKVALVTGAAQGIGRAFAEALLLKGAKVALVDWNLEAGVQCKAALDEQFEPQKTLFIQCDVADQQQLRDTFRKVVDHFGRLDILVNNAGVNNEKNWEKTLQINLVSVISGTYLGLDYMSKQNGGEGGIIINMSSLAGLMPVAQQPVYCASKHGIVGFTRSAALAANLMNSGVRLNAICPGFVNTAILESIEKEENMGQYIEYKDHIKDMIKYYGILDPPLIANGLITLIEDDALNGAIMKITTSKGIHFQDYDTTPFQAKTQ
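20 nM HPGD preincubated 15 min at room temperature with compound in 50 mM Tris-HCl pH 8, 0.01% Tween 20. Started with 1 mM NAD+ and 30 uM prostaglandin E2; NADH fluorescence (360/450 nm) read 5 times over 30-s intervals, last minus first.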
IMPase Li inh – membrane-permeable IMPase blocker, potentiated with lithium | CHO-M1 cells, IP1 TR-FRET (IP-One), carbachol + lithium | Potency, µM (titrated, usually from 59.4 µM), inactives show at the highest dose activity, negative = IMPase inhibition, actives largely listed as inhibitors | 210,000 tested, 0.35% active | AID 1457; active = well fitted curve in the direction sought with a large enough effect; inconclusive = small, poorly fitted or top-dose-only effect, or another doubt; inactive = no such curve, though single readings can be large; an effect the other way counts as inactive or inconclusive;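 also: IP1 builds up when IMPase is blocked and the TR-FRET signal falls; potency is read from the fitted curve at half-maximal effect; plate controls were basal vehicle for no effect and high inhibitor control for full effect; nearly all actives have a fitted effect of over 50% in size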
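Test compounds were applied to CHO-M1 cells previously cultured for 16–30 h at 2000 per well. A small lithium amount accompanied them; after 30 min at 37C, IP1 was quantified by TR-FRET.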
PNC inhibitor – inhibitors of perinucleolar compartment assembly. PC3M PTB-GFP, PNC prevalence imaging, 16 h; active compounds read low. AID 2417. 140,000 tested, 3.1% active. activity change (PNC), negative = inhibition, % at 10 µM;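 active = readout at or below -70, meaning at least 70% loss of cells showing the perinucleolar compartment, a nuclear body marking cancer cells; inconclusive = readout between -30 and a set limit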;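 also: plate controls were DMSO wells for no effect and camptothecin positive control wells for full effect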
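Compounds are pinned in duplicate onto adhered PC3M cells stably expressing GFP-tagged PTB and incubated 16 h at 37 C. Cells are then fixed, nuclei stained with Hoechst, and PNC-positive cells counted.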
ALOX12 inhib – 12-hLO (ALOX12) enzyme inhibition | purified 12-hLO, xylenol orange hydroperoxide absorbance | Potency, µM (highest dose often 57.1 µM), without a hit: top-dose activity change, negative = inhibition, most hits filed as inhibitors | 150,000 tested, 0.12% active | AID 1452; active = well fitted curve in the direction sought with a large enough effect; inconclusive = small, poorly fitted or top-dose-only effect, or another doubt; inactive = no such curve, though single readings can be large; an effect the other way counts as inactive or inconclusive; also: potency is read from the fitted curve at half-maximal effect; nearly all actives have a fitted effect of over 55% in size
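Hydroperoxide formation by human 12-lipoxygenase from 40 uM arachidonic acid was followed colorimetrically via ferric-xylenol orange complex, using the 573/405 nm absorbance ratio. Enzyme concentration was 150 nM, with 30 min reaction at room temperature.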
IMPase cell inh – cell-permeable inhibitors of inositol monophosphatase (IMPase); P97697; CHO-M1 cells, IP1 accumulation, HTRF TR-FRET ratio; inhibition (IP1 accumulation), % at 46.1 µM; 120,000 tested, under 10 active; active = well fitted curve in the direction sought with a large enough effect in the signal ratio, not every such curve was filed as active; inconclusive = small, poorly fitted or top-dose-only effect, or a change in a side signal; inactive = no such curve, though single readings can be large or run the other way; the % refers to the signal ratio;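 also: cells stimulated with carbachol in lithium chloride buffer; plate controls were DMSO basal wells for no effect and reference inhibitor wells for full effect; higher means more IMPase inhibition seen as more IP1 and lower FRET ratio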
Target sequence (P97697 whole entry, looked up): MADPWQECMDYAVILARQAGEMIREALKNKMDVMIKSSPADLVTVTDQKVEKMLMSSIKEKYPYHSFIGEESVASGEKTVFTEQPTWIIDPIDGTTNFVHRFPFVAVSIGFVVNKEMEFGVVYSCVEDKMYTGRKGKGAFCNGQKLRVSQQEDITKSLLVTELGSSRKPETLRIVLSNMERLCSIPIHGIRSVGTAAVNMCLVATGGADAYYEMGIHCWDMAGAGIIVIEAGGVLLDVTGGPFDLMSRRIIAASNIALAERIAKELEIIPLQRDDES
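CHO-M1, 2000 cells/well, cultured 16–30 h; cpd up to 46 uM; carbachol (50 uM solution, stimulation buffer w/ 50 mM LiCl, pH 7.4), 30 min 37C; IP-One TR-FRET, 10 min RT; Ex 320/Em 665, 620; Hill-fit AC50.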
ALDH1A1 block – inhibitors of human aldehyde dehydrogenase 1A1. 220,000 tested, 7.3% active. P00352. Potency, µM (highest dose often 75.3 µM), without a hit: at the highest dose activity, negative = inhibition, actives largely listed as inhibitors. Purified ALDH1A1, NADH fluorescence, propionaldehyde substrate;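 also: potency is read from the fitted curve at half-maximal effect; plate controls were no enzyme wells and a reference inhibitor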
Numbers without * were called inactive; ? = inconclusive; . = not tested or not shown; [ ] = another dose, or the depositor's remark. Unless noted, calls follow the shape of the dose curve; as a rule, active = well fitted inhibition curve with a large enough effect (not every such curve was filed as active); inconclusive = small, poorly fitted or top-dose-only effect, or another doubt; inactive = no such curve, though single readings can be large or run the other way. Unless noted, % is scaled to controls: 0 for no effect and ±100 for the full control effect.

SMILES	HPGD inh	IMPase Li inh	PNC inhibitor	ALOX12 inhib	IMPase cell inh	ALDH1A1 block
Fc1c(F)c(F)c(N=Cc2ccc3ncccc3c2)c(F)c1F	-7%	-14%	-30	-2%	.	8.9µM*
Cc1ccc2occ(/C=C/C(=O)c3ccccc3O)c(=O)c2c1	-17%	-8%[38.3 µM]	74	7%	-18	7.9µM*
O=C(c1ccc(S(=O)(=O)Cc2cc(F)ccc2F)c([N+](=O)[O-])c1)N1CCCCC1	14µM*	20%	-29	3%	19	8.9µM*
CCCOC(=O)c1ccc(NC(=O)COC)cc1	?	21%[38.3 µM]	47	6%	3	-12%
O=C(CCN1C(=O)c2ccccc2C1=O)Nc1ccccn1	-6%	14%[38.3 µM]	-88*	-2%	12	-14%
Cc1noc(C)c1-c1nccc(NCc2cccnc2)n1	-9%	-2%	.	-2%	.	-1%
CCOc1cc(C2CC(=O)N3CN(C4CCCCC4)CSC3=C2C#N)ccc1O (stereo not given)	25µM*	?	?	?	2	6.3µM*
CC(C)(C)c1ccc(Cn2ccc(-c3ccc4c(c3)OCO4)n2)cc1	-19%	16%[38.3 µM]	-7	-7%	9	4µM*
CCOC(=O)N1CCC(NC(=O)CCN2C(=O)COc3ccccc32)CC1	-6%	21%[38.3 µM]	-80*	10%	4	1%
NNC(=O)c1sccc1OCc1ccc(Cl)cc1Cl	.	0%	.	.	.	3.5µM*
CC1(C)CC(=O)C(C=NCCN2CCN(C3CC(=O)N(c4ccc(Cl)c(Cl)c4)C3=O)CC2)=C(O)C1 (stereo not given)	.	3%	.	.	.	22µM*
Cc1ccc(SCc2cc(=O)c3c(=O)n(-c4ccccc4)[nH]c3[nH]2)cc1	.	10%	.	.	.	2%
Cc1c(C(=O)NC(=S)Nc2ccc(NC(=O)c3cccs3)cc2)oc2ccccc12	2.8µM*	14%[38.3 µM]	?	?	3	1.3µM*
CC(=O)c1c(C)n(-c2cccc(Cl)c2)c2ccc(OC(=O)c3ccccc3)cc12	.	.	.	.	-11	.
Cc1ccc(-c2n[nH]c(=O)c3ccccc23)cc1S(=O)(=O)NCCN1CCOCC1	13µM*	-8%[38.3 µM]	-24	-2%	1	2%
O=C(CSCC(=O)NCc1ccco1)NCc1ccco1	-6%	23%[38.3 µM]	-19	12%	2	?
c1ccc(-n2nnc3c(N4CCOCC4)ncnc32)cc1	28µM*	-9%[38.3 µM]	-21	1%	0	?
COc1ccc(C)cc1-n1c(C)cc(C=O)c1C	.	5%	.	.	.	?
Cc1ccc(NC(=O)Cn2cc(C(=O)C3CC3)c3ccccc32)cc1C	.	.	.	.	-1	.
O=C(CN1CCOCC1)NC1CC2CCC1C2 (stereo not given)	-10%	3%[38.3 µM]	?	6%	5	25µM*
Cc1ccccc1CSCC(=O)c1c(N)n(CC(C)C)c(=O)n(C)c1=O	-9%	38%[38.3 µM]	40	12%	-4	28µM*
CCOc1ccc(NC(=O)CN2CCN(CC(=O)Nc3ccc(F)c(F)c3)CC2)cc1	-6%	12%[38.3 µM]	?	-2%	-5	4µM*
COc1cc(C2C=C(c3cccs3)Nc3ncnn32)cc(OC)c1OC (stereo not given)	.	-21%	.	.	.	?
CC(=O)Nc1ccc(C2Nc3c(C)cc(C)cc3-c3cc(C)nn32)cc1 (stereo not given)	.	.	.	.	-3	.
CSc1ccccc1NC(=O)CSCc1ccc(C)cc1	16µM*	20%[38.3 µM]	25	-4%	6	-16%
SMILES	HPGD inh	IMPase Li inh	PNC inhibitor	ALOX12 inhib	IMPase cell inh	ALDH1A1 block
O=C(O)c1c2c(nc3ccc(S(=O)(=O)N4CCC(C(=O)NC5CCCC5)CC4)cc13)CCCCC2	-16%	6%[38.3 µM]	-7	31%	-5	?
O=C(NS(=O)(=O)c1ccccc1)c1ccccc1F	?	16%[38.3 µM]	-122*	2%	-2	4%
CCOC(=O)c1c(NC(=O)CSc2n[nH]c(CNc3ccccc3)n2)sc(C)c1C	-16%	16%	-16	2%	0	1%
COc1ccc(NC(=O)/C(=C\c2cc(OC)c(OC)cc2[N+](=O)[O-])NC(=O)c2ccccc2)cc1	32µM*	-8%[38.3 µM]	20	7%	4	-6%
CCOc1cc(/C=N/NC(=O)Cn2nc([N+](=O)[O-])cc2C)cc(Br)c1OCc1ccccc1F	-19%	36%[38.3 µM]	39	-3%	3	0%
COc1ccccc1Nc1ccc(C(=O)NC2CCCCC2)cn1	16µM*	22%[38.3 µM]	-23	-3%	-2	21%
CCc1cc(SC#N)cc(C)c1NC(=O)CCl	16µM*	22%	29	1%	.	-4%
O=C(CN1CCN(c2ccccc2O)CC1)Nc1ccc([N+](=O)[O-])cc1Br	.	11%	.	.	.	?
CCOC(=O)c1ccccc1NC(=O)/C=C/C(=O)O	-19%	-6%	-15	-9%	.	?
CSc1cccc(NC(=O)COc2ccccc2)c1	18µM*	4%[38.3 µM]	-10	2%	8	?
Cc1nc2cnc(N(C)C)nc2n(-c2ccccc2)c1=O	.	-5%	.	.	.	?
CC(Oc1ccc(Cl)cc1Cl)C(=O)NC1CCSC1=O (stereo not given)	14µM*	30%[38.3 µM]	12	0%	-4	12%
Cc1ccccc1-c1ccc2ncnc(N(C)Cc3ccco3)c2c1	.	20%	.	.	.	4%
CC1CCN(c2nnc(N3CCC(C)CC3)c3ccccc23)CC1	.	-5%	.	.	.	11%
COc1cc2c(cc1OC)C(/C=C/c1ccc(OC)c(OC)c1OC)=NCC2	-16%	26%	.	.	.	8%
O=c1c2ccccc2sn1-c1cc(S(=O)(=O)N2CCOCC2)ccc1N1CCOCC1	0.79µM*	25%[38.3 µM]	?	2.2µM*	12	0.056µM*
COc1ccc2[nH]cc(CCNc3ncncc3-c3ccccc3Cl)c2c1	.	24%	.	.	.	-6%
CCOC(=O)c1nc2sc3c(c2c(=O)[nH]1)CCCC3	?	-3%[38.3 µM]	-86*	-3%	-4	?
O=C(Nc1cnn(Cc2ccc(Cl)cc2Cl)c1)c1cc(-c2cccs2)on1	?	0%[38.3 µM]	-15	-3%	-4	?
CO/N=C(\C(=O)N[C@@H]1C(=O)N2C(C(=O)O)=C(CSc3nc(=O)c(O)nn3C)CS[C@@H]12)c1csc(N)n1	.	.	.	-4%	-2	.
Oc1ccc(Cl)cc1-c1cc(-c2cccc(Br)c2)n[nH]1	3.2µM*	32%[38.3 µM]	42	-23%	5	1%
C/C(=C\C(=O)c1ccncc1)Nc1ccccc1O	14µM*	2%[38.3 µM]	-2	-1%	3	2%
CC1(C)OC(=O)C(=CNc2ccc(F)cc2)C(=O)O1	-8%	-2%[38.3 µM]	12	2%	9	?
O=C(Cn1c(=O)c2ccccc2n(CC(=O)Nc2ccc(F)cc2F)c1=O)NCCc1ccccc1	.	.	.	.	-5	.
O=C(c1ccco1)N1CCC(n2nnc3ccccc32)CC1	-21%	17%[38.3 µM]	35	-3%	12	25µM*
O=C1CC(Cc2ccccc2)C(=O)N1CCc1ccc2c(c1)OCO2 (stereo not given)	-9%	28%[38.3 µM]	48	-4%	1	18µM*
